Test results: PubChem BioAssay
Several values for one entry are separate records, joined by “and”; a condition that tells them apart may be missing. Equal entries are not always repeated. Activity calls are given as the source filed them.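 The calls were made as follows, unless noted: active = inhibition at or above 50% relative to wild type and mutant plate controls; inactive = inhibition below 50%.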

Experiments:
[1] = inhibitors of mutant huntingtin aggregation, primary screen, imaging, exon1htt(103Q)mCFP cells, high-content imaging (AID 483;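 active = visual image review flags a hit and inhibition of aggregation exceeds 20%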;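 also: compound exposure lasted 3 days before fixation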;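 as to nuclei count: percent of the per-plate median nuclei count of sample wells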); conditions: exon1htt(103Q)mCFP cell line, aggregate imaging, at 2 µM; inhibition of aggregation: stronger effect = higher value; nuclei count: measured here: cell count, toxicity
[2] = inhibitors of E-selectin induction by TNFa, primary screen, imaging, HUVEC, immunofluorescence, MLSMR starter and 10KST1 sets (AID 487;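 active = visually confirmed hit in the image check and inhibition above 20%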;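 as to inhibition: signal is fraction of cell area covered by stained E-selectin grains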;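 as to nuclei count: 100% = median nuclei count of all wells on the same plate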); conditions: HUVEC TNFalpha-induced E-selectin immunofluorescence imaging, at 2 µM; inhibition: stronger effect = higher value; nuclei count: measured here: cell number, toxicity
[3] = DUSP6 inhibitors restoring Erk phosphorylation by chemical complementation, primary imaging in DUSP6-transfected HeLa (AID 609;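 active = compounds giving at least 50% inhibition in the cell-based MKP-3 phosphatase rescue imaging test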;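 as to inhibition: phospho-Erk level distribution per well compared with pooled transfected vehicle control wells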); conditions: HeLa MKP-3 transfected, phospho-Erk imaging KS statistic, at 10 µM, cells stimulated with TPA for 15 min
[4] = biological target: Dual specificity protein phosphatase 6 (Homo sapiens) (UniProt Q16828); test: as above; conditions: HeLa MKP-3 transfected, phospho-Erk imaging KS statistic; at 10 µM; stronger effect = higher value; cells stimulated with TPA for 15 min
Chain of Dual specificity protein phosphatase 6 (Homo sapiens) (Q16828 whole entry, looked up): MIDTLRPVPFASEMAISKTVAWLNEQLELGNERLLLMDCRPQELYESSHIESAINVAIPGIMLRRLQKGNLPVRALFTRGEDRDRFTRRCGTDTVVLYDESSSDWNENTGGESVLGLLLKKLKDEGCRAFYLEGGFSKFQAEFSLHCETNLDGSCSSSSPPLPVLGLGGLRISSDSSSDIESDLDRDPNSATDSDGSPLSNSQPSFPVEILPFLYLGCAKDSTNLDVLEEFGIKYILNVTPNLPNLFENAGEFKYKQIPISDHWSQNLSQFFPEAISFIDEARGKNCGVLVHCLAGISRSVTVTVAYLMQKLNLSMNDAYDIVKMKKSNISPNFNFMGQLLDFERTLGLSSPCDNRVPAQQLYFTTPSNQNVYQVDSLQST

[5] = biological target: Voltage-gated potassium channel subunit beta-2 (Rattus norvegicus) (UniProt P62483); test: KvBeta enzyme negative modulators, primary screen, biochemical, NADPH fluorescence (AID 622;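 active = fluorescence slope higher than the sample average by over 3 SD, cut at about -0.22 in these data, passing the limit was not always enough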;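 also: slope of raw intensity against log time taken from 70 to 1610 s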); conditions: recombinant KvBeta, 4-cyanobenzaldehyde reduction, at 10 µM, stronger effect = higher value
Chain of Voltage-gated potassium channel subunit beta-2 (Rattus norvegicus) (P62483 whole entry, looked up): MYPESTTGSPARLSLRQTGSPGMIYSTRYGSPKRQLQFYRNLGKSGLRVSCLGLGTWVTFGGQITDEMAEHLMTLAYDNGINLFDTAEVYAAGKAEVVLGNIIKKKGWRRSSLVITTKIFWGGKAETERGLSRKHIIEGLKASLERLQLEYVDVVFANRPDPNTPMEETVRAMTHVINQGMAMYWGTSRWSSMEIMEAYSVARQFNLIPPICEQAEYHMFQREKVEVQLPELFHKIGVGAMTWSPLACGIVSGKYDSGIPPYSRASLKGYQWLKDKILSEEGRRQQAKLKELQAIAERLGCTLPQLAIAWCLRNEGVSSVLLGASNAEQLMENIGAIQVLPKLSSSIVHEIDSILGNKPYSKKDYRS

[6] = biological target: Voltage-gated potassium channel subunit beta-2 (Rattus norvegicus) (UniProt P62483); test: KvBeta positive modulators, primary screen, biochemical, NADPH fluorescence (AID 623;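 active = NADPH fluorescence slope more negative than the mean of all samples by about 3 SD, 99.7% confidence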;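 also: fluorescence intensity change per second fitted from 20 to 320 s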); conditions: Recombinant KvBeta, NADPH fluorescence decrease slope, 10 min; at 10 µM; stronger effect = lower value
[7] = biological target: Alpha-2C adrenergic receptor (Homo sapiens) (UniProt P18825); test: modulators of alpha2C/GIRK thallium flux, primary screen, cell-based, HEK293 alpha2C/GIRK1/2 (AID 624;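 active = fluorescence slope after compound addition differing from the mean of all screened samples at 99.7% confidence, in either direction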;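 also: slope of fluorescence ratio to pre-addition baseline per second over 15 to 24 s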); conditions: thallium flux BTC fluorescence, at 10 µM, actives lie on both sides
Chain of Alpha-2C adrenergic receptor (Homo sapiens) (P18825 whole entry, looked up): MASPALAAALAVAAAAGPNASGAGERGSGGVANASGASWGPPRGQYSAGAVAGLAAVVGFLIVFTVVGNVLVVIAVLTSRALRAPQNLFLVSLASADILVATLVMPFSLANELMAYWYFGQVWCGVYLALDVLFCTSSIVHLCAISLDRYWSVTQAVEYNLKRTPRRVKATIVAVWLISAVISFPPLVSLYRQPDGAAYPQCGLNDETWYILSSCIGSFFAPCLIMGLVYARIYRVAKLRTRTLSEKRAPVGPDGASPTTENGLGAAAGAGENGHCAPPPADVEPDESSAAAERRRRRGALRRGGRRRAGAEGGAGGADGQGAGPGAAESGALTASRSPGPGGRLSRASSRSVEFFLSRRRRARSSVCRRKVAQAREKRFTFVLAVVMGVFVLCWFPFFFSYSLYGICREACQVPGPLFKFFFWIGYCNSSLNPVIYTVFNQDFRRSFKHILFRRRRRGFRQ

[8] = inhibitors of larval lipid processing in zebrafish, primary screen, whole organism, PED6 fluorescence, gall bladder and intestine (AID 686;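 active = a full or partial loss of lipid-probe fluorescence in the fish gall bladder, intestine or both, judged by eye; inactive = no fluorescence loss, or compound toxic to the fish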;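 also: larvae 5 to 7 days old with five fish per well; signal comes from phospholipase A2 cleavage of quenched PED6 carried via bile; overnight exposure to compound and PED6 before scoring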); conditions: Zebrafish larvae PED6 lipid processing, fluorescence scoring; screened at 20 µM (by protocol)
[9] = inhibitors of Chlamydomonas gravitaxis, primary screen, whole organism, Chlamydomonas reinhardtii, WT vs cilia-less mutant, absorbance, 96-well (AID 463189); conditions: OD600 absorbance, 2 days, at 10 µM, stronger effect = higher value;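 also: 0% = wild type cc124 cells in DMSO and 100% = ciliumless bld1 mutant cells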
[10] = inhibitors of Sendai virus-induced IRF3 signaling, primary screen, TLR/RLR signaling modifier project, cell-based, Sendai virus stimulus, luciferase, 10K MLSCN set (AID 602276;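 active = inhibition at or above 50% at 10 µM; inactive = inhibition below 50%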;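 also: firefly luciferase from ISG56 promoter only with Renilla not read in this screen; 0% = Sendai virus plus DMSO and 100% = medium plus DMSO without virus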); conditions: HEK293 RL24 IRF3 luciferase reporter, at 10 µM, stronger effect = higher value
[11] = inhibitors of poly I:C-induced TLR3 signaling, primary screen, cell-based, poly I:C stimulus, luciferase, 10K MLSCN set (AID 602277;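 active = inhibition of the reporter signal at or above 50%; inactive = inhibition below 50%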); conditions: HEK293-TLR3 RL24 IRF3 luciferase reporter, at 10 µM, stronger effect = higher value
[12] = measured here: cell density z-score
[13] = measured here: nuclear c-Myc green intensity z-score
[14] = measured here: nuclear pErk red intensity z-score, stronger effect = higher value

| Structure (SMILES) | inhibition of aggregation [1] | nuclei count [1] [%] | inhibition [2] | nuclei count [2] [%] | z-score [3, 12] | z-score [3, 13] | z-score [3, 14] | inhibition [4] | fluorescence slope [5] | NADPH fluorescence slope [6] | slope [7] | outcome [8] | inhibition [9] | inhibition [10] | inhibition [11] |
| --- | --- | --- | --- | --- | --- | --- | --- | --- | --- | --- | --- | --- | --- | --- | --- |
| NS(=O)(=O)c1cc2c(cc1C(F)(F)F)NCNS2(=O)=O | 0% (inactive) | 106 | -96.4% (inactive) | 114 | -1.02 | 0.57 | -0.708 | 3.45% (inactive) | -0.444 (inactive) | -4.4e-05 (inactive) | 0.00463 (inactive) | inactive | -11.3% (inactive) | 5.25% (inactive) | 24.3% (inactive) |
| O=c1c(O)c(-c2ccc(O)cc2O)oc2cc(O)cc(O)c12 | 2.1% (inactive) | 102 | 3% (inactive) | 114 | -0.466 | 0.679 | 0.0465 | -0.493% (inactive) | -0.439 (inactive) | -0.000116 (inactive) | 0.00575 (inactive) | inactive | 8.46% (inactive) and 17% (inactive) | 11.8% (inactive) | 29.6% (inactive) |
| O=c1[nH]c(=O)n([C@H]2C[C@H](O)[C@@H](CO)O2)cc1F | -11.9% (inactive) | 10.3 | -47% (inactive) | 116 | 0.0804 | 0.765 | -0.71 | 3.59% (inactive) | -0.533 (inactive) | -5.3e-05 (inactive) | 0.00542 (inactive) | inactive | -13.9% (inactive) | -38.5% (inactive) | 15.4% (inactive) |
| Cn1c(=O)c2c(ncn2CC(O)CO)n(C)c1=O (stereo not given) | 15% (inactive) | 90 | -81.8% (inactive) | 127 | 0.192 | -0.712 | 0.659 | 3.59% (inactive) | -0.438 (inactive) | 4.1e-05 (inactive) | 0.00483 (inactive) | inactive | 8.88% (inactive) | 12.6% (inactive) | 29.1% (inactive) |
| COc1cccc2c1C(=O)c1c(O)c3c(c(O)c1C2=O)C[C@@](O)(C(C)=O)C[C@@H]3O[C@H]1C[C@H](N)[C@H](O)[C@H](C)O1 | 49.1% (inactive) | 0.6 | 92.8% (active) | 84 | 0.473 | 10.2 | 4.38 | 102% (active) | -0.452 (inactive) | -3.6e-05 (inactive) | 0.00285 (inactive) | inactive | 33% (inactive) | -34.8% (inactive) | 102% (active) |
| CC1(C)S[C@@H]2[C@H](NC(=O)Cc3ccccc3)C(=O)N2[C@H]1C(=O)O | 9.3% (inactive) | 68.8 | -6% (inactive) | 104 | 1.44 | -1.24 | -1.04 | 5.79% (inactive) | -0.496 (inactive) | -5.4e-05 (inactive) | 0.00416 (inactive) | inactive | 4.14% (inactive) | 20.3% (inactive) | 37.6% (inactive) |
| CC(=O)[C@@]1(O)CC[C@H]2[C@@H]3C[C@H](C)C4=CC(=O)C=C[C@]4(C)[C@@]3(F)[C@@H](O)C[C@@]21C | 10.8% (inactive) | 60.1 | -32.9% (inactive) | 121 | 0.696 | 0.132 | 1.25 | 7.39% (inactive) | -0.416 (inactive) | -5e-05 (inactive) | 0.0055 (inactive) | inactive | -2.25% (inactive) | 13.2% (inactive) | 38.7% (inactive) |
| CCCC1O[C@@H]2C[C@H]3[C@@H]4CCC5=CC(=O)C=C[C@]5(C)[C@H]4[C@@H](O)C[C@]3(C)[C@]2(C(=O)CO)O1 (stereo not given in full) | -17.2% (inactive) | 58 | -133% (inactive) | 138 | 0.229 | -0.532 | -0.405 | 13.3% (inactive) | -0.423 (inactive) | 1.2e-05 (inactive) | 0.00479 (inactive) | inactive | 6.85% (inactive) and -4.63% (inactive) | 0.287% (inactive) | 58.3% (active) |
| CN(C)CCCC1(c2ccc(F)cc2)OCc2cc(C#N)ccc21 (stereo not given) | -40.9% (inactive) | 103 | -57.3% (inactive) | 141 | -1.47 | -1.41 | 2.05 | -9.66% (inactive) | -0.453 (inactive) | 1.8e-06 (inactive) | 0.00413 (inactive) | inactive | 8.33% (inactive) and 1.25% (inactive) | 1.82% (inactive) | 18.9% (inactive) |
| CC1(C)O[C@@H]2C[C@H]3[C@@H]4C[C@H](F)C5=CC(=O)C=C[C@]5(C)[C@@]4(F)[C@@H](O)C[C@]3(C)[C@]2(C(=O)CO)O1 | -15.7% (inactive) | 58 | -6.4% (inactive) | 102 | 1.28 | -0.179 | -0.732 | 27.1% (inactive) | -0.489 (inactive) | 1.8e-05 (inactive) | 0.00523 (inactive) | inactive | -10.3% (inactive) | 5.68% (inactive) | 56.9% (active) |
| OC(CCN1CCCCC1)(c1ccccc1)C1CCCCC1 (stereo not given) | 11.9% (inactive) | 107 | -31.1% (inactive) | 119 | 0.0708 | 1.69 | -1.17 | 21.2% (inactive) | -0.528 (inactive) | -8.4e-05 (inactive) | 0.00465 (inactive) | inactive | 1.25% (inactive) and 22.1% (inactive) | 0.614% (inactive) | -5.26% (inactive) |
